# Reference: ChEMBL document CHEMBL3988442, “University of Dundee, Small-Polar-MMV Screening Library” (2021)
# Target: Shiga toxin 2 (Escherichia coli O157:H7) (UniProt P09385+P09386)
# Experiment: E. coli 0.157:H7 Shiga Toxin SOP - stx2 screening assay
# Format: functional
# Design: scale not given: direction of the effect not stated beside the values
# Details: 30 µM
row,SMILES,Percent Effect
1,CCc1nc(CN(C)CC2CCN(CC(C)O)CC2)no1 (stereo unspecified),11%
2,CCOC(=O)CN1CCC2(CC1)CC(=O)c1ccc(OC)cc1O2,10.6%
3,OCCn1cc(CN2CCN(CCOc3ccccc3)CC2)cn1,13.3%
4,COCCc1noc(CN2CCOC(Cn3nc(C)cc3C)C2)n1 (stereo unspecified),-7.72%
5,Cc1cn2c(n1)CCC(NC(=O)c1nc(C)ncc1Cl)C2 (stereo unspecified),12.5%
6,CN1CCc2cc(C(CNS(=O)(=O)c3cccs3)N3CCCC3)ccc21 (stereo unspecified),-6.23%
7,Cc1cc(OCC(=O)N2CCCC(c3noc(C)n3)C2)no1 (stereo unspecified),-41.1%
8,CN(CCN1CCCCC1)C(=O)c1cc(CN2CCOCC2)on1,-1.02%
9,CC(COc1ccccc1)NCc1nc(-c2cccnc2)no1 (stereo unspecified),1.39%
10,Cc1cnn(CC2CCCN2C(=O)c2cc3ccccc3[nH]2)c1 (stereo unspecified),14.6%
11,FC(F)(F)COCCN1CCN(c2ccc3nncn3n2)CC1,-42.1%
12,CC(C)c1noc(CN(Cc2ccccc2F)C2CC2)n1,-59.6%
13,COc1cccc(C(=O)N2CCc3ncnc(C)c3CC2)c1,-12%
14,Cc1cc2c(cc1C)C(NCc1nnc3n1CCCCC3)CCCO2 (stereo unspecified),-2.95%
15,COCc1cccc(CNC(=O)CN2CCCC2c2noc(C)n2)c1 (stereo unspecified),14.4%
16,CSCc1cccc(C(=O)N2CCN(CC(C)O)CC2)c1 (stereo unspecified),7.3%
17,COc1cccc(CN2CCCCCC2c2cccs2)c1O (stereo unspecified),-75.8%
18,O=C(NCc1cccc(F)c1)N1CCC2(CC(=O)N(c3ccsc3)C2)C1 (stereo unspecified),-7.69%
19,COc1ncc(NC(=O)Nc2cc(C)ccc2OC)cn1,-28.6%
20,CCN(CCn1cccn1)Cc1nc(-c2cccs2)oc1C,7.38%
21,c1cc(CNCc2ccnc(N3CCOCC3)c2)c2c(c1)OCCO2,-11.8%
